Among all 390,000 compounds or so, about 4,000 (1%) were called active. Roughly 7% stayed inconclusive and do not appear here. Calls come from the whole dose curve; as a rule, active = well fitted inhibition curve with a large enough effect; inconclusive = small, poorly fitted or top-dose-only effect, or another doubt; inactive = no such curve, though single readings can be large or run the other way. For the sample, actives were picked, then their nearest neighbours and some compounds at random.
Each compound was assayed against DNA polymerase iota (Homo sapiens) (UniProt Q9UNA4) (assay: qHTS for Inhibitors of Polymerase Iota). Settings: Pol iota fluorescent replication assay, 10 min; series mostly up to 115 µM.
How it was run: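 Pol iota at 10 nM preincubated 15 min with compounds at room temperature; reaction started with fluorescent substrate, 50 nM final. Fluorescence read kinetically at 0 and 10 min; buffer-only wells as negative control.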
Potency is the fitted concentration of half-maximal effect.

Chain of DNA polymerase iota (Homo sapiens) (Q9UNA4 whole entry, looked up): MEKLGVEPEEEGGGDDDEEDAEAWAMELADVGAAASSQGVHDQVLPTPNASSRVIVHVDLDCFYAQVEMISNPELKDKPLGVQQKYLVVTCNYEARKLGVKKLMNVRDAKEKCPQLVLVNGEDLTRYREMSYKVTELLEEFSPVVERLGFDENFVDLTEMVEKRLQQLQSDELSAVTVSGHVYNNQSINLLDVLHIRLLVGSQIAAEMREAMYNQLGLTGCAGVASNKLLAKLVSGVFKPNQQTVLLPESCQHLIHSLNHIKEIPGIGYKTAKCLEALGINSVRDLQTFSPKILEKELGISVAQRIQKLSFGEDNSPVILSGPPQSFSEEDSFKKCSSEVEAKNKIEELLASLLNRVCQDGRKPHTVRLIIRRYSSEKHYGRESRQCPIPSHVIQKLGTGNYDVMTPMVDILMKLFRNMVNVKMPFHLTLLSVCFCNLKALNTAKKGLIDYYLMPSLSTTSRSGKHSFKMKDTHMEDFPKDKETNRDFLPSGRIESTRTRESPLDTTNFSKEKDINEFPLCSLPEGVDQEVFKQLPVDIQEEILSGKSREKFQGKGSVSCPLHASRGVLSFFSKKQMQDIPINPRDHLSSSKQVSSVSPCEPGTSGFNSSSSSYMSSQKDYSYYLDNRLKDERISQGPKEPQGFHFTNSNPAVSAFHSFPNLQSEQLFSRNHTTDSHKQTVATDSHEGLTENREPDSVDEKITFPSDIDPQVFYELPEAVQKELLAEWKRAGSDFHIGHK

Potency, active:
O=C(Nc1cccc(F)c1)c1cc(-c2ccco2)nc2ccccc12 50.1 µM
CC1CCCN(C(=O)c2cc(-c3ccco3)nc3ccccc23)C1 (centres undefined) 28.2 µM
COc1cc(/C=C2/SC(=S)N(Cc3ccccc3)C2=O)cc(OC)c1O 44.7 µM
CN(C)/C=C1/Nc2ccccc2C1=O 28.2 µM
CS(=O)(=O)c1ccc2c(c1)SC1=NC(=O)/C(=C/c3ccco3)C(=N)N12 14.1 µM
c1ccc(CSc2nnc(-c3ccco3)c(-c3ccco3)n2)cc1 7.94 µM

Potency, inactive:
COc1ccc(-c2cc(-c3ccccc3)nc3c2COc2ccc(Cl)cc2-3)cc1
Cc1ccc(OCC(=O)OCc2cc(=O)n3nc(C4CC4)sc3n2)cc1C
CCOc1ccc(CNCCSc2nnnn2C)cc1
Cc1ccc(Nc2c(-c3ccc(C)cc3)nc3cnccn23)cc1
CN(c1ccc(O)cc1)c1nc(-c2cccnc2)cs1
C[N+]1(CC(=O)c2cccs2)CCOCC1
CCCCC(=O)OC1=CN(Cc2ccccc2)S(=O)(=O)c2ccccc21
Cc1ccc(OCC(=O)NCCCNC(=O)c2cccnc2)cc1C
CN(Cc1ccccc1)C(=O)c1cc2c(=O)n(C)c3ccccc3c2s1
Cn1c(=O)c2c(-c3ccccc3Br)n(Cc3ccccc3)cc2n(C)c1=O
CC(=O)N1CCCc2cc(S(=O)(=O)N3CCC(C(=O)NC4CCCCC4)CC3)ccc21
CN(C)c1nccc(NCc2ccccc2)c1C#N
Cc1ccc(NC(=O)Cn2nnc3sc4c(c3c2=O)CCC(C)C4)cc1 (centres undefined)
CCCCNC(=O)Cn1c(SCc2cccc(Cl)c2)nc2ccncc21
CCOc1ccc(-c2cc3nc(C4CCN(C(=O)OC(C)(C)C)CC4)c(C(=O)Nc4cccc(CC)c4)cn3n2)cc1
Cc1ccc(CNC(=O)CSC2=Nc3ccccc3C3=NC(C)C(=O)N23)cc1 (centres undefined)
COc1ccc(CCNC(=O)c2nn(C)c3c2CSc2ccccc2-3)cc1OC
O=C(C[n+]1ccncc1)c1ccc2c(c1)CCCC2
COc1ccc(C2Nc3ccc(NC(=O)COC(C)=O)cc3C(=O)N2Cc2ccccc2)cc1COc1ccc(NC(C)=O)cc1 (centres undefined)
Cc1ccccc1OCc1nc2c3cnn(-c4ccccc4F)c3ncn2n1
CCc1cccc(C)c1Nc1c(-c2ccc(N(C)C)cc2)nc2ncccn12
O=C(CSCc1cnn(-c2ccccc2)c1-n1cccc1)NCc1ccccc1Br
CCCSc1ncccc1C(=O)O

— PubChem BioAssay AID588590 (National Center for Advancing Translational Sciences (NCATS), 2011)
